Assay results as given in ChEMBL document CHEMBL1157539, “Thousands of chemical starting points for antimalarial lead identification” (Nature, 2010).

These compounds were tested on HepG2 (assay: GSK_TCMDC: Percent inhibition of human HepG2 cell line. Test compounds present at 10uM.).
Type: functional
`COc1ccc(-c2cccc(NC(=O)c3cccc(Cl)c3)c2)cc1CN1CCCN(C)CC1.O=C(O)C(F)(F)F` showed an Inhibition of 20%. In the case of `CN(C)CCOc1ccc2c(=O)cc(CCc3cccc(F)c3F)n(CC(=O)N(C)Cc3ccc(-c4ccc(C(F)(F)F)cc4)cc3)c2c1.O=C(O)C(O)C(O)C(=O)O`, the Inhibition is reported as 33%. `O=S(=O)(c1ccc(Cl)cc1Cl)N1CCCCC(c2ccc(C(F)(F)F)cc2)=N1` showed an Inhibition of 10%. With `Cc1nnsc1C(=O)Nc1cccc(-c2ccc(-c3nc4cc(F)ccc4[nH]3)s2)c1` the Inhibition was 62%. `COCCSc1nc2scc(C)c2c(=O)n1Cc1cccc(OC)c1` showed an Inhibition of 0%. `O=C(/C=C/c1ccc(Cl)c(Cl)c1)NCCCCCN1CCN(C(=O)Nc2cccc(F)c2)CC1` was tested, and the Inhibition was 12%. `CN1CCC(NCc2cccc(-c3ccc(S(=O)(=O)NCc4ccccc4)cc3)c2)CC1.O=C(O)C(F)(F)F` showed an Inhibition of 61%. In the case of `CC(=O)Nc1ncc(C(=O)Nc2cccc(-c3ccc(-c4nc5ccccc5[nH]4)cc3)c2)s1`, the Inhibition is reported as 12%. Compound `Cc1nnsc1C(=O)Nc1cccc(-c2ccc(-c3nc4cccc(C)c4[nH]3)s2)c1` has an Inhibition of 46%. `CCCCCCSc1nnc(COc2cccc3ccccc23)n1-c1ccc(OC)cc1` showed an Inhibition of 19%. Compound `Br.C=CCNC(CCCCC)c1ccc(OCCOc2ccc(C(CCCCC)NCC=C)cc2)cc1` (stereo not given) has an Inhibition of 100%. `COc1cc(Cc2c(C)nc3nc(N)nc(N)c3c2C)c(Br)c(OC)c1OC.Cl` showed an Inhibition of 44%. In the case of `CCN(C1CCCCC1)S(=O)(=O)c1ccc(OC)c(N2CCN(C(=O)C(Cl)(Cl)Cl)CC2)c1`, the Inhibition is reported as 0%. `O=C(Cc1ccc(Cl)cc1)NC1CCN(c2ccnc3cc(Cl)ccc23)C1.O=C(O)C(F)(F)F` (stereo not given) showed an Inhibition of 13%. `CCc1c(CCNCCCCCCNCCc2ccc(OC)c(OC)c2CC)ccc(OC)c1OC.Cl` gave an Inhibition of 58%. `CO/C(=C\C=C\c1cc2cc(Cl)c(Cl)cc2[nH]1)C(=O)NCC(C)(C)CN(C)C` showed an Inhibition of 35%. `O=C(NCC1CCC(C(=O)NCCN2CCCCC2)CC1)c1ccc(O)c(-c2ccc(Cl)c(Cl)c2)c1` (stereo not given) was tested, and the Inhibition was 0%. With `Cn1nc(-c2ccc(CN[C@@H]3CCc4ccc(O)cc43)cc2)c2cnc(NC3CCCC3)nc21` the Inhibition was 12%. `COCn1ncc2cc(-c3cccc(NC(=O)c4csc(NC(C)=O)n4)c3)ccc21` was tested, and the Inhibition was 0%. Work on `O=C1COc2ccc(CNC3CCC(O)(CCc4ccnc5cc6c(cc45)OCCO6)CC3)nc2N1` (stereo not given) yielded an Inhibition of 0%. Work on `CCOc1ccc(C(=O)N2CCOC(CCN3CCC4(CCc5ccccc54)CC3)(c3ccc(Cl)c(Cl)c3)C2)cc1` (stereo not given) yielded an Inhibition of 25%. In the case of `Cl.O=S(=O)(Nc1cc2c(cc1O)CCNCC2)c1ccc(-c2ccc(Cl)cc2)cc1`, the Inhibition is reported as 10%. `COc1cc(CNC[C@@H](O)[C@H](Cc2ccccc2)NC(=O)c2cc(OC(C)C)cc(N3CCCS3(=O)=O)c2)cc(OC)c1.Cl` was tested, and the Inhibition was 0%. In the case of `CC(C)CNCc1cccc(-c2cccc(CN(CCN(C)C)C(=O)NCCc3ccccc3)c2)c1.O=C(O)C(F)(F)F`, the Inhibition is reported as 84%. For `O=C(Nc1ccc(OC2CCN(Cc3ccc(F)cc3)C2)cc1)c1cccs1.O=C(O)C(F)(F)F` (stereo not given), the Inhibition was 2%. `Cc1nnc2c(NC(=O)NC3CCCC3)cc3ccc(-c4cccc(CN5CCN(C)CC5)c4)cc3n12` showed an Inhibition of 54%. In the case of `COc1ccc2nccc([C@@H](O)CN3CCC(NCc4cc5ccccc5nc4O)CC3)c2c1.Cl`, the Inhibition is reported as 0%. For `NC(=O)CCC(NC(=O)CNC(=O)Nc1cccc(C(F)(F)F)c1)C(=O)O` (stereo not given), the Inhibition was 1%. With `O=C(Nc1ccc2nc3n(c(=O)c2c1)CCCCC3)C(=O)N1CCN(c2ccc(F)cc2)CC1` the Inhibition was 10%. For `Cc1cc2nc(-c3ccc(C(=O)NC4CCN(Cc5ccccc5)CC4)cc3)[nH]c2cc1C`, the Inhibition was 0%. `Cc1ccccc1C1CCN(C2CCC(NC(=O)/C=C/c3cc(F)cc(F)c3)CC2)CC1` (stereo not given) was tested, and the Inhibition was 53%. `O=C(O)C(F)(F)F.c1cc(-c2ccc(CN3CCN(c4ccncc4)CC3)cc2)cc(-c2nc3ccccc3[nH]2)c1` gave an Inhibition of 61%. Compound `Cl.Nc1c2c(nc3ccc(NC(=O)CCCc4ccccc4)cc13)CCCC2` has an Inhibition of 73%. Compound `Cc1cc(-c2nc3ccc(N4CCN(C)CC4)cc3[nH]2)nn1Cc1cc(Cl)ccc1OCC(C)C.Cl` has an Inhibition of 41%. In the case of `O=C(CN(c1cccc(C(F)(F)F)c1)S(=O)(=O)c1ccc(Cl)cc1)NCCC(c1ccccc1)c1ccccc1`, the Inhibition is reported as 14%. `CN1CCC(NCc2cccc(-c3cnc(NCc4ccccc4)nc3)c2)CC1.O=C(O)C(F)(F)F` gave an Inhibition of 12%. Work on `O=[N+]([O-])c1ccc(N2CCCN(C(=S)Nc3ccc(F)cc3Br)CC2)nc1` yielded an Inhibition of 4%. `O=C(/C=C/c1ccc(Cl)c(Cl)c1)NCCCCCN1CCC(NC(=O)Nc2ccc(OC(F)F)cc2)CC1` gave an Inhibition of 33%. `CC=CC1CCNC(C(O)c2ccnc3ccc(OC)cc23)C1` (stereo not given) was tested, and the Inhibition was 0%. `CN1CCN(Cc2ccc(-c3ccc4c(Nc5ccc(Cl)cc5F)ccnc4c3)o2)CC1` gave an Inhibition of 47%.
